Molecules are shown by their SMILES. About 100 (0.2%) of roughly 62,000 compounds were called active. The list comes from a sample in which actives are over-represented; it also holds similar structures and randomly drawn compounds. Values without a mark were called inactive. No stated cut-off is given here; in the data, active means inhibition above about 20%; inactive means the rest.

Usually inhibition stands for the relative decrease from the control value, in per cent.

Sequence of DNA-directed RNA polymerase subunit beta (Escherichia coli (strain K12)) (P0A8V2 whole entry, looked up): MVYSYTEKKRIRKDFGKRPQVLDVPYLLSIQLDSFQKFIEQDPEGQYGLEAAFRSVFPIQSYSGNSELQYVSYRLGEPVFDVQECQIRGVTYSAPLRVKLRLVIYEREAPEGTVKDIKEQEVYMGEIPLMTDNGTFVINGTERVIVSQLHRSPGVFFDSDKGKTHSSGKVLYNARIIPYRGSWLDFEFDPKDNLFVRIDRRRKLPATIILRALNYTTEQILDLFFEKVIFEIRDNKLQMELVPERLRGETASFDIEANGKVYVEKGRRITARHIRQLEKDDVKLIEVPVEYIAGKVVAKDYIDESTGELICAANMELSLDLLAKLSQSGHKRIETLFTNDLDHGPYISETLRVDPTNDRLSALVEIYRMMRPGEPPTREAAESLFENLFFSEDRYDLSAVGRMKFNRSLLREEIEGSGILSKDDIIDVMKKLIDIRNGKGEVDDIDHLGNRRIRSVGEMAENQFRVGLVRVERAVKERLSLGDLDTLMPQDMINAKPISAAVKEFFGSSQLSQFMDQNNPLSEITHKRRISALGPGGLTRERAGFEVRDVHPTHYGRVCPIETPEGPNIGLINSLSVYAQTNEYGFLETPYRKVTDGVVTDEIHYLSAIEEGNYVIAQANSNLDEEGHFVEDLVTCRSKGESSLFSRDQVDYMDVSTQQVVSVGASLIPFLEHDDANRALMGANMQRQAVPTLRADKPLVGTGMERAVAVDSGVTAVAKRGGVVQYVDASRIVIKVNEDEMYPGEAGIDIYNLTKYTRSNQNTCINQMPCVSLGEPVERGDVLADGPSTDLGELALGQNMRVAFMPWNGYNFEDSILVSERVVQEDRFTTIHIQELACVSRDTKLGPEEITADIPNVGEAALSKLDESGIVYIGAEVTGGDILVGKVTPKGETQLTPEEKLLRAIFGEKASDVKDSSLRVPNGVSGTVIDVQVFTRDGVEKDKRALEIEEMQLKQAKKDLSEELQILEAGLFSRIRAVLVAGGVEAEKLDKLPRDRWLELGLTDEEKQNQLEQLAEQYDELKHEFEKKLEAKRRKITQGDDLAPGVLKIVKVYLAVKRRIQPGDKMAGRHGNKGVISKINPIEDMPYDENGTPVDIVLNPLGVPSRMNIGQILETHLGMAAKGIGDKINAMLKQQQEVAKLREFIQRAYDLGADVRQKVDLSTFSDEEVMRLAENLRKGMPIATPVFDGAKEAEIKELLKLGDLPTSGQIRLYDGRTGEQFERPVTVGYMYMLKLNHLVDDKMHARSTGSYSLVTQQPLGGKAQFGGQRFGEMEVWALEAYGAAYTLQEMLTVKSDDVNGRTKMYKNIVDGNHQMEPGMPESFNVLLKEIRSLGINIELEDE

This assay has as its target DNA-directed RNA polymerase subunit beta (Escherichia coli (strain K12)) (UniProt P0A8V2). As to the kind of experiment: E. coli RNAP inhibitors, biochemical (AID 559).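 Further: 0% = enzyme without compound and 100% = no enzyme blank.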 As to conditions: fluorescence transcription assay, stronger effect = higher value,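 tested at 10 µM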.
Regarding `CC(C)NS(=O)(=O)c1ccc(NC(=O)c2cccnc2)cc1`, the inhibition is 4.79%.
In the case of `C=CCNC(=O)C1CC=CCC1C(=O)O` (configuration not stated), the inhibition is -0.09%.
`Cc1ccc(Cn2c(NC(=O)c3ccco3)nc3ccccc32)cc1`: the inhibition is 3.14%.
As to `O=C(Nc1ccon1)c1sc2ccccc2c1Cl`, the inhibition was -7.58%.
The same measure for `Cc1noc(C)c1S(=O)(=O)Nc1ccc(C(=O)O)cc1`: -2.73%.
With `COC(=O)[C@H](Cc1ccccc1)NC(=O)Nc1ccc(S(N)(=O)=O)cc1`, the inhibition is 10.2%.
On to `O=C(Nc1cc(N2CCOCC2)ncn1)NC1(C(F)(F)F)Oc2ccc(Cl)cc2O1` (configuration not stated), for which the inhibition was 35.4% (active).
As to `CCCS(=O)(=O)Nc1c(C(=O)O)[nH]c2ccccc12`, the inhibition was 8.57%.
Consider `Cc1ccc(NC(=O)c2cc(-c3ccc(C)o3)nc3ccccc23)nc1`, for which the inhibition was 2.57%.
For the molecule `CN(CC(=O)NC1CCCCC1)S(=O)(=O)c1cccc2cccnc12`, the inhibition was 1.4%.
Consider `CCCCOC(=O)NCN1C(=O)C2C3C=CC(C3)C2C1=O` (configuration not stated), for which the inhibition is 0.68%.
The same measure for `O=C(Cn1nc(C(F)(F)F)c2c1CCC2)NCc1ccc(F)cc1`: -0.7%; for `O=C(NCCc1ccccn1)c1ccc(COc2ccccc2)o1`: 5.1%.
For `CC(C)(C)c1ccc(C(=O)CSc2ncn[nH]2)cc1`, the inhibition was 5.03%.
Turning to `CCOC(=O)c1ccc(-c2ccc(C(=O)Nc3cccnc3)o2)cc1`, the inhibition was 14.4%.
The same measure for `CCOc1ccc(NC(=O)CC2NCCNC2=O)cc1` (configuration not stated): 10.3%.
Regarding `COC(=O)c1c(NC(=O)CCN2CCOCC2)sc2c1CCCC2`, the inhibition was 7.91%.
Turning to `Cc1oc(-c2ccccc2F)nc1CS(=O)(=O)CC(=O)NCCCN(C)C1CCCCC1`, the inhibition was 4.54%.
The same measure for `NS(=O)(=O)c1cc2c(cc1Cl)NC(C(Cl)Cl)NS2(=O)=O` (configuration not stated): 8.21%; for `CC(=O)c1cccc(NC(=O)N2CCCC2C(=O)NCCC(C)C)c1` (configuration not stated): 6.83%; for `CCCOc1ccccc1-c1nc(SCCC(=O)O)n[nH]1`: 4.03%.
`CCS(=O)(=O)n1nc(-c2ccc(OC)cc2)nc1SC`: the inhibition was 5.44%.
For `C=CCOc1ccc(C2/C(=C(\O)c3c(C)[nH]c(C(=O)OC)c3C)C(=O)C(=O)N2CCN(C)C)cc1` (configuration not stated), the inhibition was -5.38%.
Turning to `CCOCC(=O)Nc1cc(OC)c(Cl)cc1OC`, the inhibition is 5.42%.
Turning to `O=C1c2oc3ccc(Br)cc3c(=O)c2C(c2cccc(F)c2)N1CCO` (configuration not stated), the inhibition was 2.5%.
The figure for `Cn1cccc1C(=O)NC(=O)COC(=O)Cc1coc2ccc3ccccc3c12` is 4.62%; for `O=C(Nc1nc2cc3c(cc2s1)OCCO3)c1cccc(S(=O)(=O)N2CCOCC2)c1` it is -1.12%.

The values above are taken from PubChem BioAssay AID559 (PCMD, 2006).
